Screening results: PubChem BioAssay, Sanford-Burnham Center for Chemical Genomics
Shown are actives, neighbours in structure and some others; about 31% of the full set was active somewhere.
CYP2C9 inh: human CYP2C9 inhibition. P11712. CYP2C9 Supersomes, luciferin-H conversion, luminescence. inhibition, % at 5 µM. hit rate 20% among 96,000. AID 777;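 active = blocking of liver enzyme CYP2C9 beyond about 50% at 5 µM, limit read from the data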
Target sequence (P11712 whole entry, looked up): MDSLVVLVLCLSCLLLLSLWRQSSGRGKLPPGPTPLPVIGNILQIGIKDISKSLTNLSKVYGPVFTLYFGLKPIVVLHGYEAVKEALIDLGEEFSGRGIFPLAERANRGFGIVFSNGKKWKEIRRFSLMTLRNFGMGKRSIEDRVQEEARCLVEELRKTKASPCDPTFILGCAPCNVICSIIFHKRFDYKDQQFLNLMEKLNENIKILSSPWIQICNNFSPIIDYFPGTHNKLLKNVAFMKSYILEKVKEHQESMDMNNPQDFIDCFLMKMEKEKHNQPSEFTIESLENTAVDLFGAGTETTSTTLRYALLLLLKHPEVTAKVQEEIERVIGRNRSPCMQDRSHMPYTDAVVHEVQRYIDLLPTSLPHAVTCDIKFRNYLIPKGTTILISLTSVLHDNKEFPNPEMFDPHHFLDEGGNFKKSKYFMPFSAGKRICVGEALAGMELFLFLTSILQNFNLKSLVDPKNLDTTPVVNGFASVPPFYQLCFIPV
CYP2C9 activ: increases human cytochrome P450 2C9 activity; activation factor at 5 µM; recombinant CYP2C9, luciferin-H conversion, luminescence; stronger effect = higher value; factor 1 = untreated enzyme, 0 = blocked; hit rate 1.4% among 96,000; P11712;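 active = activation factor of 2 or more for CYP2C9 at a 5 µM dose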;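 also: 0 = sulfaphenazole-blocked wells and 1 = vehicle-only wells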
CYP2C19 activ: increases human CYP2C19 enzyme activity; P33261; recombinant CYP2C19, luciferin-H EGE luminescence; stronger effect = higher value; 0 = fully inhibited enzyme, 1 = untreated enzyme; activation factor at 5 µM; 96,000 tested, under 10 active;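 active = activation factor of at least 2 at 5 µM in the primary screen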;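 also: 0 = wells with 2.5 mM tranylcypromine and 1 = vehicle-only wells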
PLAP act: activators of human placental alkaline phosphatase. P05187. purified PLAP enzyme, luminescent substrate read-out; stronger effect = higher value. activation fold at 20 µM. hit rate 1.2% among 96,000; in the data active = activation fold above about 2
CYP2C19 inh: human CYP2C19 inhibition; P33261; CYP2C19 Supersomes, luciferin-H EGE luminescence, 30 min; inhibition, % at 5 µM; hit rate 21% among 96,000;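 active = CYP2C19 inhibition above a set limit at 5 µM in the primary screen, cut at about 50% in these data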;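 also: plate controls were negative control wells for no effect and 2.5 mM tranylcypromine positive control for full effect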
* = called active by the depositor; / = no result given.

SMILES	CYP2C9 inh	CYP2C9 activ	CYP2C19 activ	PLAP act	CYP2C19 inh
COCC(=O)NC(c1ccccc1)c1ccccc1	-4	1	1	0.9	-1
COc1ccc(CNc2oc(COc3ccccc3Cl)nc2C#N)cc1	47	0.5	0.7	0.9	31
CCC(=O)c1ccc(OCC(O)CN2CCN(C(c3ccccc3)c3ccccc3)CC2)cc1 (stereo unspecified)	67*	0.3	0.5	1.2	46
Cc1cc(C)c(OCC(=O)Nc2ccc3c(c2)OCO3)cc1C	-9	1.1	0.8	0.9	21
COc1cccc(NC(=O)CSCC(=O)Nc2ccccc2)c1	78*	0.2	0.4	0.8	60*
CN(C)S(=O)(=O)c1ccc(NC(=O)N2CCN(c3cccc(C(F)(F)F)c3)CC2)cc1	7	0.9	1.1	2.1*	-13
CC1CCCN(C(=S)NCCc2ccccc2)C1 (stereo unspecified)	19	0.8	0.6	0.8	42
O/N=C1\CCCc2nnc3c(c21)CCCC3	-193	2.9*	1	1	1
CCC(C)N1C(=O)/C(=C/c2c(NCCCOC(C)C)nc3c(C)cccn3c2=O)SC1=S (stereo unspecified)	57*	0.4	0.7	0.8	33
O=C(Nc1ccccc1C(=O)N1CCOCC1)c1cccc(S(=O)(=O)N2CCCC2)c1	3	1	1.1	1.1	-9
Cc1sc(NC(=O)CSc2nnc(COc3ccc(Cl)cc3)n2C)c(C#N)c1C	22	0.8	1	0.8	-1
O=S(=O)(Nc1nccs1)c1ccc(Cl)cc1	50*	0.5	0.8	0.9	21
COC(=O)c1cccc(Cn2nnc3ccccc3c2=O)c1	26	0.7	0.5	0.9	51*
O=C(O)CN1C(=O)C2C3C=CC(C3)C2C1=O (stereo unspecified)	-12	1.1	1	1	-5
CCOC(=O)c1cccc(NC(=O)COc2ccc([N+](=O)[O-])cc2)c1	77*	0.2	0.4	0.8	57*
O=C(Nn1cnnc1)C(Sc1ccccc1)c1ccccc1 (stereo unspecified)	74*	0.3	0.4	1	61*
Cc1nn(-c2cccc(Cl)c2)c2c1C(c1ccncc1)C(C#N)=C(N)O2 (stereo unspecified)	62*	0.4	0.5	1	50*
COc1ccc(N2CCN(S(=O)(=O)c3ccc(Cl)c(C(F)(F)F)c3)CC2)cc1	-28	1.3	0.8	0.9	18
CCC(=O)NC(=S)Nc1cccc(Cl)c1N1CCCCC1	8	0.9	1	1.1	2
CN(C)c1oc(-c2ccccc2Cl)nc1C#N	-179	2.8*	0.4	1	62*
O=S1(=O)C=C(SCc2ccccc2)Nc2ccccc21	63*	0.4	0.3	0.9	68*
CC1=C(C(=O)Nc2cc(C)ccc2C)C(c2cccs2)NC(=S)N1 (stereo unspecified)	22	0.8	1	0.9	1
Cc1cccc(NC(=O)CCSc2nc(C)cc(C)n2)c1	-169	2.7*	0.5	1.1	52*
O=c1c(/C=N/Nc2ccccc2)c(Sc2nnnn2-c2ccccc2)nc2ccccn12	72*	0.3	0.5	0.7	46
CCCCCn1c(NC(=O)c2ccco2)c(S(=O)(=O)c2ccc(C)cc2)c2nc3ccccc3nc21	22	0.8	0.9	1.1	6
SMILES	CYP2C9 inh	CYP2C9 activ	CYP2C19 activ	PLAP act	CYP2C19 inh
COc1ccc(C(=O)C(OC(=O)c2ccc(C)c(NC(C)=O)c2)c2ccccc2)cc1 (stereo unspecified)	62*	0.4	0.6	1.5	41
CCN1C(=O)c2cccc3c(NC(=O)c4ccc5c(c4)OCCO5)ccc1c23	3	1	1.1	1	-10
O=C(Nc1ccccc1Oc1ccccc1)C1CC1	48	0.5	0.3	1	70*
c1ccc(CCc2nc(-c3ccccc3)no2)cc1	3	1	0.9	1.2	13
CN1C(=O)/C(=C/c2cc(N=Nc3ccccc3)ccc2O)SC1=S	29	0.7	0.9	0.9	14
Cn1cnc2cc(OC(=O)c3ccccc3)ccc21	11	0.9	0.8	0.8	16
COc1cc(/C=N/Nc2nc3ccccc3o2)cc(OC)c1O	28	0.7	0.8	2.3*	18
CCOc1ccccc1N1CCN(C/C=C/c2ccc(N(C)C)cc2)CC1	1	1	0.8	1.3	17
O=C(NC1CCCC1)c1nc2c(nnn2Cc2ccccc2Cl)c(=O)[nH]1	50	0.5	0.7	1.7	27
Cc1ccc(C)c(OCC(=O)Nc2nc3ccc([N+](=O)[O-])cc3s2)c1C	-25	1.2	1.2	1.1	-24
O=C(CC1Nc2ccccc2NC1=O)NC1CCCCC1 (stereo unspecified)	-122	2.2*	0.9	1.2	11
COc1cccc(NC(=O)CC2COc3ccccc3O2)c1 (stereo unspecified)	24	0.8	0.5	0.8	49
O=C(CN(C1CCCCC1)S(=O)(=O)c1ccc(Cl)cc1)NCCCO	31	0.7	0.4	1.6	60*
Cc1ccc(NC(C)c2cc(Cl)ccc2O)cc1 (stereo unspecified)	98*	0	0	1.3	100*
COc1ccc(CCC(C)Nc2cccc(F)c2)cc1 (stereo unspecified)	-3	1	0.9	1.1	12
COc1ccc(C)cc1NC(=O)c1ccc(N(C)S(C)(=O)=O)cc1	-147	2.5*	0.7	0.9	32
CCCCn1c(SCc2cc(=O)[nH]c3ccccc23)nc2c1c(=O)n(C)c(=O)n2C	16	0.8	0.9	1.3	14
Cn1c(CNc2ccc(Cl)cc2)nc2ccccc21	84*	0.2	0	0.7	98*
Cc1ccc(NS(=O)(=O)c2ccc(OCC(=O)Nc3cccc([N+](=O)[O-])c3)c(C)c2)cc1	89*	0.1	0.5	0.8	52*
Cn1cc([N+](=O)[O-])c(C(=O)Nc2ccn(Cc3c(F)c(F)cc(F)c3F)n2)n1	-63	1.6	0.9	/	14
CC1(C)CC(=O)c2cc(OCC(=O)N3CCOCC3)ccc2O1	-17	1.2	1.1	1	-10
COC(=O)c1cc(OC)c(OC)cc1NC(=O)c1ccoc1C	-5	1	1.1	1	-5
Cn1c(=O)c(C(=S)NC(=O)C2CC2)c(N)n(Cc2ccccc2)c1=O	30	0.7	0.8	1.5	18
COc1ccc(CNC2=CC(=O)CC(C)(C)C2)cc1	11	0.9	0.9	0.8	12
